In PubChem BioAssay (Tox21):
Inconclusive results are not listed. Where a call stands in place of a potency, no number is given. The source made the active and inactive calls. Unless noted, calls come from the whole dose curve; as a rule, active = well fitted curve in the direction sought with a large enough effect in the repeat runs; inconclusive = weak or mixed curves; inactive = no such curve, though single readings can be large; an effect the other way counts as inactive or inconclusive.

Key:
[1] = qHTS assay to identify aromatase inhibitors - cell viability counter screen (AID 743084);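 note: cells stimulated with testosterone during compound exposure; nearly all actives have a fitted effect of over 55% in size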
[2] = molecular target: Aryl hydrocarbon receptor (Homo sapiens) (UniProt P35869); assay: qHTS assay to identify small molecule that activate the aryl hydrocarbon receptor (AhR) signaling pathway (AID 743085); note: nearly all actives have a fitted effect of over 15% in size; note: potency is the fitted concentration of half-maximal effect;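 for activation: HG2L7.5c1 human HepG2 liver cells with stably integrated DRE-driven firefly reporter; series mostly up to about 70 µM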
Aryl hydrocarbon receptor (Homo sapiens), sequence (P35869 whole entry, looked up): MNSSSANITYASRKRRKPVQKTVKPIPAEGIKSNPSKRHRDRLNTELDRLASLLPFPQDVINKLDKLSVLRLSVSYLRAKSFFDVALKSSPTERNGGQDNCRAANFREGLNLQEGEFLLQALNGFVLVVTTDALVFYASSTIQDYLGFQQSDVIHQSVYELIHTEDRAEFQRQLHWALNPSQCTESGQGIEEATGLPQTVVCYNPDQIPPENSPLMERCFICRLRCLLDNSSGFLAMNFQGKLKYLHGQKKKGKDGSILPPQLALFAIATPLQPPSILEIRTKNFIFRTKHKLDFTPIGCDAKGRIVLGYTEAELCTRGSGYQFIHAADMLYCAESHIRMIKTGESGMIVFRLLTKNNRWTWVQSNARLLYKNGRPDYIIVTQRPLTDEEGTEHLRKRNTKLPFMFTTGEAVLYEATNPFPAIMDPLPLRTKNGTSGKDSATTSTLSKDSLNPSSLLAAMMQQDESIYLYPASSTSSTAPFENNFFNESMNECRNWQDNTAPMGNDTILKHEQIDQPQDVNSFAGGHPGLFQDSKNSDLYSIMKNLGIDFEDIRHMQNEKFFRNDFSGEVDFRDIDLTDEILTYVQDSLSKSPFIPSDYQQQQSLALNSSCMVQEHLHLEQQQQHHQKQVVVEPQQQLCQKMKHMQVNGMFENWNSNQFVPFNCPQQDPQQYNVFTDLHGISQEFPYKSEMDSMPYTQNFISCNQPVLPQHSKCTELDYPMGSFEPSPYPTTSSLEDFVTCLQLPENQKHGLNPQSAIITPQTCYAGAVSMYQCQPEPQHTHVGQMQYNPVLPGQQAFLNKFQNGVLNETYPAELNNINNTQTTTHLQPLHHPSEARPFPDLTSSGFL
Procedure, shortened: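 Reporter assay in engineered HepG2 line HG2L7.5c1, whose plasmid carries twenty dioxin responsive elements upstream of firefly luciferase. Treatment lasted 24 h at 37C; ONE-Glo luminescence gauged induction.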

[3] = qHTS assay to identify small molecule that activate the aryl hydrocarbon receptor (AhR) signaling pathway - cell viability counter screen (AID 743086);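 note: HepG2 liver cells carrying the AhR DRE luciferase reporter; series mostly up to about 70 µM; nearly all actives have a fitted effect of over 45% in size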
Procedure, shortened: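 HepG2-AhR-luc (HG2L7.5c1) cells, 4000/well, were preincubated 5 h at 37C, exposed to compound in qHTS format for 24 hr at 37C, then given CellTiter-Fluor for 30 min; viability was read as fluorescence in the reporter wells.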

[4] = molecular target: Peroxisome proliferator-activated receptor gamma (Homo sapiens) (UniProt P37231); assay: qHTS assay to identify small molecule agonists of the peroxisome proliferator-activated receptor gamma (PPARg) signaling pathway (AID 743094; active = well fitted activation curve with a large enough effect in the signal ratio in the repeat runs, not every such curve was filed as active; the % refers to the signal ratio)
Peroxisome proliferator-activated receptor gamma (Homo sapiens), sequence (P37231 whole entry, looked up): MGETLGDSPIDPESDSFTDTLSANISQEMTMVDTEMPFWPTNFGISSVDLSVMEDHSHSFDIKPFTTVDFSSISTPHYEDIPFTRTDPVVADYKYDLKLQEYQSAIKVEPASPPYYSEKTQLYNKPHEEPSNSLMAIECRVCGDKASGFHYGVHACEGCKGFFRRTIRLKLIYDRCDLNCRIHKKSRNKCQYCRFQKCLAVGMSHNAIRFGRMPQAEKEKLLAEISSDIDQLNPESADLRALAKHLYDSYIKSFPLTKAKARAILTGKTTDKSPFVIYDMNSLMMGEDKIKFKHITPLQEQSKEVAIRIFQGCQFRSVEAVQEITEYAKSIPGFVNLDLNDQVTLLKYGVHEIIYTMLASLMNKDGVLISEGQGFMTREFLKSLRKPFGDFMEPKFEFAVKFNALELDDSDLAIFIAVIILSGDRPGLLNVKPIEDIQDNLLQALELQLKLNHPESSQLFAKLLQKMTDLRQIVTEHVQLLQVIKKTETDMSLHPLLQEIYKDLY
Procedure, shortened: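 HEK293H PPARg-bla cells, 5 h settle at 37C/5% CO2; compound (DMSO) 17 h, 37C; B/G FRET substrate 1 h RT; fluorescence intensity read-out. qHTS format.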

[5] = molecular target: Peroxisome proliferator-activated receptor gamma (Homo sapiens) (UniProt P37231); assay: qHTS assay to identify small molecule antagonists of the peroxisome proliferator-activated receptor gamma (PPARg) signaling pathway (AID 743191; calls by dose curve; note: series mostly up to about 63 µM; nearly all actives have a fitted effect of over 30% in size)
Procedure, shortened: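 GeneBLAzer PPARg UAS-bla HEK293H cells carrying a UAS-driven beta-lactamase reporter were plated at 3000 cells/well, preincubated 5 h at 37C, then given compound for 17 h at 37C; LiveBLAzer B/G FRET substrate was read after 1 h at room temperature.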

[6] = qHTS assay to identify small molecule antagonists of the peroxisome proliferator-activated receptor gamma (PPARg) signaling pathway - cell viability counter screen (AID 743194); note: nearly all actives have a fitted effect of over 55% in size
Procedure, shortened: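 PPARg-UAS-bla HEK293H cells were plated, rested 5 h at 37 C, then treated with compounds plus rosiglitazone (50 nM final) for 17 h at 37 C; viability was then read by CellTiter-Glo luminescence after 30 min at room temperature.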

[7] = qHTS assay for small molecule agonists of the antioxidant response element (ARE) signaling pathway (AID 743202; active = well fitted activation curve with a large enough effect in the signal ratio in the repeat runs, not every such curve was filed as active; the % refers to the signal ratio; note: potency is the fitted concentration of half-maximal effect)
Procedure, shortened: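 Following a 16 h, 37 C exposure of reporter HepG2 cells (ARE-driven beta-lactamase, 2,000 cells/well) to compounds, FRET substrate was applied for 2 h at room temperature and fluorescence intensity recorded.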

[8] = qHTS assay for small molecule agonists of the antioxidant response element (ARE) signaling pathway - cell viability counter screen (AID 743203; calls by dose curve; note: nearly all actives have a fitted effect of over 55% in size)
Procedure, shortened: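 Luminescence read-out (CellTiter-Glo, 30 min at room temperature) measured cell viability in the same wells as the ARE beta-lactamase reporter. HepG2 ARE-bla cells were treated with compounds for 16 hrs at 37C/5% CO2.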

[9] = qHTS assay for small molecule activators of the heat shock response signaling pathway - cell viability counter screen (AID 743209); note: nearly all actives have a fitted effect of over 50% in size
Procedure, shortened: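 HSE-bla HeLa; 1500 cells/well; overnight 37 C, 5% CO2; compound 5 h 37 C; LiveBLAzer B/G substrate 2.5 h RT; CellTiter-Glo 30 min RT; luminescence.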

[10] = qHTS assay for small molecule activators of the heat shock response signaling pathway (AID 743210; active = well fitted activation curve with a large enough effect in the signal ratio in the repeat runs, with a control signal flat, not every such curve was filed as active; the % refers to the signal ratio; note: series mostly up to about 63 µM)
Procedure, shortened: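 Heat shock element–beta-lactamase HeLa reporter cells; qHTS with compounds for 5 h at 37 C; detection by FRET substrate fluorescence after 2.5 h at RT.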

[11] = qHTS assay to identify small molecule agonists of the peroxisome proliferator-activated receptor delta (PPARd) signaling pathway - cell viability counter screen (AID 743211); note: nearly all actives have a fitted effect of over 55% in size
Procedure, shortened: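 Multiplexed format: after the 2 h room-temperature LiveBLAzer B/G FRET step, CellTiter-Glo was added to the same wells. Luminescence after 30 min gave cell viability; compound exposure was 17 h at 37C.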

[12] = molecular target: Peroxisome proliferator-activated receptor delta (Homo sapiens) (UniProt Q03181); assay: qHTS assay to identify small molecule agonists of the peroxisome proliferator-activated receptor delta (PPARd) signaling pathway (AID 743212; calls by dose curve)
Peroxisome proliferator-activated receptor delta (Homo sapiens), sequence (Q03181 whole entry, looked up): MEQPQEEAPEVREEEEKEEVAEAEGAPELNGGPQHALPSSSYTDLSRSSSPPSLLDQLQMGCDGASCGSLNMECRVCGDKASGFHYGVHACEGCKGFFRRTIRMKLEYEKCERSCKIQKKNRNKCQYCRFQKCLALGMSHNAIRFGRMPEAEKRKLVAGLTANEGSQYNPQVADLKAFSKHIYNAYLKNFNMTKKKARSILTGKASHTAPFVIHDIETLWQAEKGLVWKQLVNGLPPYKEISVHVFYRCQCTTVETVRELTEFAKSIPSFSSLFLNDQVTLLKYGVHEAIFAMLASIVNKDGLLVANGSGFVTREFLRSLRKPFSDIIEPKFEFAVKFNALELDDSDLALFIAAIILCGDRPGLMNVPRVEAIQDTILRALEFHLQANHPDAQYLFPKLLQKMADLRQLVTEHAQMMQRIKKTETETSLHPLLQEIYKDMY
Procedure, shortened: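 Beta-lactamase reporter read by fluorescence (LiveBLAzer B/G FRET, 2 h, room temperature). Test agents, in DMSO, incubated at 37 C with PPARd-bla HEK293H cells.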

[13] = qHTS assay to identify small molecule antagonists of the peroxisome proliferator-activated receptor delta (PPARd) signaling pathway - cell viability counter screen (AID 743213); note: nearly all actives have a fitted effect of over 50% in size
Procedure, shortened: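 PPARd-bla HEK293H cells (3000/well) got compound plus 300 nM L165041 agonist for 17 h at 37 C. Viability in the same wells came from CellTiter-Glo luminescence after 30 min at room temperature.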

[14] = molecular target: Peroxisome proliferator-activated receptor delta (Homo sapiens) (UniProt Q03181); assay: qHTS assay to identify small molecule antagonists of the peroxisome proliferator-activated receptor delta (PPARd) signaling pathway (AID 743215; active = well fitted inhibition curve with a large enough effect in the signal ratio in the repeat runs, not every such curve was filed as active; the % refers to the signal ratio;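 note: cells stimulated with agonist L165041 at 300 nM final during compound exposure; series mostly up to about 62 µM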)
Procedure, shortened: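 HEK293H GeneBLAzer PPARd UAS-bla reporter cells; cpd + L165041 300 nM final, 17 h 37 C; LiveBLAzer B/G FRET substrate 2 h RT; fluorescence intensity read-out. Antagonist mode.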

[15] = qHTS assay to identify small molecule agonists of the farnesoid-X-receptor (FXR) signaling pathway - cell viability counter screen (AID 743218); note: nearly all actives have a fitted effect of over 45% in size
Procedure, shortened: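 Luminescence from CellTiter-Glo, read after 30 min at RT, reports viability of GeneBLAzer FXR-UAS-bla HEK 293T cells treated 16 h with compounds in the wells used for the beta-lactamase reporter.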

[16] = qHTS assay to identify small molecule antagonists of the farnesoid-X-receptor (FXR) signaling pathway - cell viability counter screen (AID 743221; active = well fitted cell-killing curve with a large enough effect in the repeat runs, not every such curve was filed as active; note: nearly all actives have a fitted effect of over 50% in size)
Procedure, shortened: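 CellTiter-Glo, 30 min RT, luminescence; same wells as the LiveBLAzer FRET read. Cells: FXR-UAS-bla HEK 293T. Treatment: compound with chenodeoxycholic acid 50 uM final, 16 h at 37 C.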

[17] = molecular target: Vitamin D3 receptor (Homo sapiens) (UniProt P11473); assay: qHTS assay to identify small molecule agonists of the vitamin D receptor (VDR) signaling pathway (AID 743222; calls by dose curve)
Vitamin D3 receptor (Homo sapiens), sequence (P11473 whole entry, looked up): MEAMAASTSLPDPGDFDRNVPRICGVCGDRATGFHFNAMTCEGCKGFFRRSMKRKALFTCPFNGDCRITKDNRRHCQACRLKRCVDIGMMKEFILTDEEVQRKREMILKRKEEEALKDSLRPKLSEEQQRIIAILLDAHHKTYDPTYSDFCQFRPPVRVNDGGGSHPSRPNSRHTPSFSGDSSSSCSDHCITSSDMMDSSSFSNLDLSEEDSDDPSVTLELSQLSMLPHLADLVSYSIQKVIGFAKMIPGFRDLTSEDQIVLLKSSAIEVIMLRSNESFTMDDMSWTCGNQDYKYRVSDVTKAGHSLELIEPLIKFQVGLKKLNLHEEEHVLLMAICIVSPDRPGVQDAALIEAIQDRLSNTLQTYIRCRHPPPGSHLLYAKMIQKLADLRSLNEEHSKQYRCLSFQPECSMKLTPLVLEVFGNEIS
Procedure, shortened: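 Beta-lactamase reporter readout (LiveBLAzer B/G FRET, 2 h RT) in VDR-bla cells after 16 h compound treatment at 37C, 5% CO2; cells pre-incubated 4 h before pin transfer of DMSO solutions.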

[18] = molecular target: Vitamin D3 receptor (Homo sapiens) (UniProt P11473); assay: qHTS assay to identify small molecule antagonists of the vitamin D receptor (VDR) signaling pathway (AID 743223; active = well fitted inhibition curve with a large enough effect in the signal ratio in the repeat runs, not every such curve was filed as active; the % refers to the signal ratio)
Procedure, shortened: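 After VDR-bla cells are plated and left 4 h at 37C, DMSO-dissolved compounds and 3 nM (final) calcitriol agonist are added. Incubation continues 16 h at 37C; FRET beta-lactamase substrate then develops 2 h at room temperature.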

[19] = molecular target: Bile acid receptor (Homo sapiens) (UniProt Q96RI1); assay: qHTS assay to identify small molecule antagonists of the farnesoid-X-receptor (FXR) signaling pathway (AID 743217; active = well fitted inhibition curve with a large enough effect in the signal ratio in the repeat runs, not every such curve was filed as active; the % refers to the signal ratio)
Bile acid receptor (Homo sapiens), sequence (Q96RI1 whole entry, looked up): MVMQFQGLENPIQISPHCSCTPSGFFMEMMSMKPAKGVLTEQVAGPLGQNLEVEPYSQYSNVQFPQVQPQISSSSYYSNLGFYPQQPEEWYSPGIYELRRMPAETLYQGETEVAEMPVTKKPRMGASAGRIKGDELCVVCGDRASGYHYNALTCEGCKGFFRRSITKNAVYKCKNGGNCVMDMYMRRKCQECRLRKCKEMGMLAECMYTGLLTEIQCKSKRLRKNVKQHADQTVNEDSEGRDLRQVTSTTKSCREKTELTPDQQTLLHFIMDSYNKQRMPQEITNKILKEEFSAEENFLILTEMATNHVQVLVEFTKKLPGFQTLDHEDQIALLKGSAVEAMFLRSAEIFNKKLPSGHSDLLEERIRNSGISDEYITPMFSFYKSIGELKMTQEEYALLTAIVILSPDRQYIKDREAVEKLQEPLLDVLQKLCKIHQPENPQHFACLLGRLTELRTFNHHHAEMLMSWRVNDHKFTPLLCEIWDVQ
Procedure, shortened: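 Read-out: beta-lactamase FRET fluorescence (LiveBLAzer B/G substrate, 2 h, room temperature) in GeneBLAzer FXR-UAS-bla HEK 293T cells. Compounds were co-dosed with 50 uM chenodeoxycholic acid (final) and incubated 16 h at 37 °C.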

[20] = molecular target: Bile acid receptor (Homo sapiens) (UniProt Q96RI1); assay: qHTS assay to identify small molecule agonists of the farnesoid-X-receptor (FXR) signaling pathway (AID 743220; active = well fitted activation curve with a large enough effect in the signal ratio in the repeat runs, not every such curve was filed as active; the % refers to the signal ratio)
Procedure, shortened: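 FXR-UAS-bla HEK 293T cells carrying a UAS-driven beta-lactamase reporter were plated for 5 h at 37C/5% CO2, then exposed to DMSO-dissolved Tox21 10K compounds for 16 h at 37C. A LiveBLAzer B/G FRET substrate was loaded for 2 h at room temperature before fluorescence reading.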

| SMILES | Potency [1] | Potency [2] | outcome [3] | Potency [4] | Potency [5] | Potency [6] | Potency [7] | Potency [8] | outcome [9] | Potency [10] | Potency [11] | outcome [12] | Potency [13] | outcome [14] | Potency [15] | outcome [16] | outcome [17] | outcome [18] | outcome [19] | outcome [20] |
| --- | --- | --- | --- | --- | --- | --- | --- | --- | --- | --- | --- | --- | --- | --- | --- | --- | --- | --- | --- | --- |
| Cc1c(C(=O)NCCO)[n+](=O)c2ccccc2n1[O-] | inactive | inactive | inactive | inactive | inactive | inactive | inactive | inactive | inactive | inactive | inactive | inactive | inactive | inactive | inactive | inactive | inactive | inactive |  |  |
| O=c1[nH]cnc2c1ncn2[C@@H]1O[C@H](CO)[C@@H](O)[C@H]1O | inactive | inactive | inactive | inactive | inactive | inactive | inactive | inactive | inactive | inactive |  | inactive | inactive | inactive | inactive | inactive | inactive | inactive | inactive | inactive |
| CCC(=O)O[C@]1(C(=O)SCF)[C@H](C)C[C@H]2[C@@H]3C[C@H](F)C4=CC(=O)C=C[C@]4(C)[C@@]3(F)[C@@H](O)C[C@@]21C | inactive | inactive | inactive | inactive | inactive | inactive | inactive | inactive | inactive | inactive |  |  |  | inactive | inactive | inactive | inactive |  |  |  |
| CCOC(=O)CS | inactive | inactive | inactive | inactive |  | inactive |  | inactive | inactive | inactive |  | inactive |  | inactive | inactive | inactive | inactive | inactive | inactive | inactive |
| CCc1cc(Cl)c(OC)c(C(=O)NC[C@@H]2CCCN2CC)c1O | inactive | inactive | inactive | inactive |  | inactive |  | inactive | inactive | inactive | inactive | inactive |  | inactive |  |  | inactive |  |  |  |
| CC(C)CCCCCCc1ccc(OCCOCCO)cc1 | inactive | inactive | inactive | inactive |  | inactive | inactive | inactive | inactive | inactive | inactive |  | inactive |  | inactive | inactive |  |  |  |  |
| CC(CNC1CCCCC1)OC(=O)c1ccccc1 (centres undefined) | inactive | inactive | inactive | inactive |  | inactive |  | inactive | inactive | inactive | inactive | inactive | inactive | inactive | inactive | inactive |  |  |  | inactive |
| CN1C(=O)CC(c2ccccc2)C1=O (centres undefined) | inactive | inactive | inactive | inactive |  | inactive | inactive | inactive | inactive | inactive | inactive |  |  |  | inactive | inactive |  |  | inactive | inactive |
| CCCc1c2oc(C(=O)O)cc(=O)c2cc2c(=O)cc(C(=O)O)n(CC)c12 | inactive | inactive | inactive | inactive |  | inactive | inactive | inactive | inactive | inactive | inactive | inactive | inactive | inactive | inactive | inactive | inactive | inactive | inactive | inactive |
| C[C@]12CCC(=O)C=C1CC[C@@H]1[C@@H]2CC[C@@]2(C)[C@H]1CC[C@]2(O)C(=O)CO | inactive | inactive | inactive | inactive |  | inactive | inactive | inactive | inactive | inactive | inactive | inactive | inactive | inactive | inactive | inactive |  | inactive |  |  |
| CO[Si](C)(C)OC | inactive | inactive | inactive | inactive | inactive |  | inactive | inactive | inactive | inactive | inactive |  | inactive |  | inactive | inactive |  |  |  |  |
| CC(=O)N(CC(O)CN(C(C)=O)c1c(I)c(C(=O)NCC(O)CO)c(I)c(C(=O)NCC(O)CO)c1I)c1c(I)c(C(=O)NCC(O)CO)c(I)c(C(=O)NCC(O)CO)c1I (centres undefined) | inactive | inactive | inactive | inactive | inactive |  | inactive | inactive | inactive | inactive | inactive | inactive |  | inactive | inactive | inactive |  | inactive | inactive | inactive |
| CC(C)=CCC[C@](C)(O)[C@@H]1CC=C(C)CC1 | inactive | inactive | inactive | inactive |  |  |  | inactive |  |  |  | inactive | inactive |  | inactive |  |  |  |  |  |
| COc1ccc(Nc2ccc(OC)cc2)cc1 | inactive | inactive | inactive | inactive |  | inactive |  | inactive | inactive | inactive | inactive |  |  |  | inactive | inactive | inactive |  |  | inactive |
| N#Cc1ccc(C(c2ccc(C#N)cc2)n2cncn2)cc1 | inactive | inactive | inactive | inactive | inactive |  | inactive | inactive | inactive | inactive |  | inactive |  | inactive | inactive | inactive | inactive | inactive | inactive | inactive |
| COC(=O)C(C)O (centres undefined) | inactive | inactive | inactive | inactive | inactive |  | inactive | inactive | inactive | inactive | inactive |  | inactive | inactive | inactive | inactive |  |  | inactive | inactive |
| CCCCCCCCCCCCCCCCOP(=O)([O-])OCC[N+](C)(C)C | inactive | inactive | inactive | inactive |  |  |  | inactive |  |  | inactive | inactive |  | inactive |  | inactive | inactive | inactive |  |  |
| OCCN(CCO)c1ccccc1 | inactive | inactive | inactive | inactive |  | inactive |  | inactive | inactive | inactive | inactive |  | inactive |  | inactive | inactive |  | inactive | inactive | inactive |
| CCOc1ccc2nc(N)sc2c1 | inactive | 2.15 µM (active) | inactive | inactive |  | inactive | 48.2 µM (active) | inactive | inactive | inactive | inactive |  | inactive |  | inactive | inactive |  |  |  |  |
